PAX8 inh HTS: inhibitors of PAX8-driven TPO luciferase reporter, primary screen, RMG-I cells, single concentration; SteadyGlo, 24 h; inhibition, % at 12.6 µM; actives 1.2% (n = 360,000);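 active = mean replicate inhibition at least 60% with every replicate also reaching 60%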;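 note: luciferase light reporting Pax8 driven TPO promoter activity; plate controls were median of neutral control wells for no effect and mitoxantrone controls for full effect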
EWS-Fli block: EWS/Fli-driven NR0B1 reporter inhibitors, primary screen, A673 cells, NR0B1 luciferase, luminescence, MLPCN library; viability-normalised; inhibition, % at 12.6 µM; actives 0.67% (n = 350,000);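 active = mean inhibition of at least 50% after viability correction, with every replicate also passing that limit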;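 note: firefly luciferase signal divided by Alamar Blue viability fluorescence both relative to DMSO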
MITF TRPM1 inh: inhibitors of MITF-dependent TRPM1 promoter reporter, primary screen, cell-based, SK-MEL-5, single point, luciferase. inhibition, % at 12.5 µM. SK-MEL-5 TRPM1 promoter luciferase, 24 h. actives 0.83% (n = 330,000);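 active = mean inhibition across replicates of 60% or more, whatever share of single replicates reaches that level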
LGR2 antag: inhibitors of bursicon-induced LGR2 CRE-luciferase signal, primary screen, cell-based, HEK293, CRE-luciferase reporter, bursicon stimulation. inhibition, % at 9.99 µM. Drosophila bursicon receptor LGR2 (rickets). bursicon-stimulated, 4 h. actives 0.35% (n = 380,000). AID 720647, 2013;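 active = drop in luminescence signal, shown as inhibition above about 50% in the replicate tests, limit read from the data, passing the limit was not always enough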;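 note: agonist challenge used bursicon conditioned medium at about half maximal strength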
Shn3 inh set2: reduction of Shn3 3'UTR firefly luciferase signal, primary screen, Schnurri-3 inhibitor project, cell-based, Clone20 osteoblasts, set 2; Clone20 osteoblast Shn3 3'UTR firefly luciferase, 24 h; inhibition, % at 12.5 µM; actives 0.52% (n = 360,000); AID 588674, 2011;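 active = mean inhibition of at least 75% with every replicate also reaching 75%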;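 note: 0% = median of neutral control wells and 100% = pilot-screen positive control compound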
EBV LMP1 NFkB: EBV LMP1-driven NF-kappaB luciferase reporter inhibitors, primary screen, cell-based, luminescence, single point; LMP1-induced NF-kappaB luciferase reporter cells; inhibition, % at 12.5 µM; actives 0.69% (n = 350,000); in the data active = inhibition above about 41%;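 note: 0% = neutral control wells and 100% = reference inhibitor control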
* hit, by the source's call; / = not tested or not shown. The list is not random: actives were taken first. Their share in the collection is about 2.2%.

SMILES	PAX8 inh HTS	EWS-Fli block	MITF TRPM1 inh	LGR2 antag	Shn3 inh set2	EBV LMP1 NFkB
CN(C(=O)COC(=O)c1nc(Cl)c(Cl)c(Cl)c1Cl)C1CCS(=O)(=O)C1 (stereo unspecified)	4	25	94*	103*	65	-137
COc1ccc(C#Cc2ccc([C@H]3[C@@H](CO)N4C(=O)CN(C(=O)c5ccc(F)cc5)C[C@H]34)cc2)cc1	/	5	/	23	/	/
CC(C)c1c(C(=O)N/N=C/c2ccc3c(c2)OCO3)nnn1-c1nonc1N	-22	-35	-17	-16	-18	0
Cc1ccc(NC(=O)c2ccc3c(c2)OCCO3)nc1	-9	35	13	49	23	50*
COc1ccc(S(=O)(=O)N(C)C[C@H]2Oc3ccc(NC(=O)CCN4CCOCC4)cc3CC(=O)N([C@@H](C)CO)C[C@H]2C)cc1	-7	-5	/	-16	/	/
O=C(c1ccc(Br)cc1)c1cc([N+](=O)[O-])ccc1N1CCOCC1	24	46	7	-9	4	-1
Cc1ccc(C2C(C#N)=C(N)Oc3cc(N)ccc32)cc1 (stereo unspecified)	-12	1	-9	3	12	-15
O=[N+]([O-])c1cc(S(=O)(=O)N2CCCCCC2)ccc1F	31	25	93*	23	8	-18
C#CCOCCOCCOCCNc1nc(N2CCN(C(=O)CCCCCCCCCCNC(=O)[C@H](CO)n3cc(CCCSC)nn3)CC2)nc(N2CCN(C(=O)CCCCCCCCCCNC(=O)[C@H](CCCN=C(N)N)n3cc(C[C@@H](C)CC)nn3)CC2)n1	/	/	89*	/	10	0
N#CC(C#N)c1ccnc2ccccc12	-52	5	/	20	-16	43*
CC(C)CCNC(=S)Nc1ccc2nc3n(c(=O)c2c1)CCCCC3	-22	2	-16	0	-12	63*
O=C1/C(=C/c2ccccn2)COc2ccccc21	10	7	-5	8	10	14
C[C@H]1CN([C@@H](C)CO)S(=O)(=O)c2ccc(-c3ccc(F)cc3)cc2O[C@H]1CN(C)C(=O)C1CCCCC1	/	0	/	15	/	/
CCCCC1C(=O)N(c2ccccc2)N(c2ccccc2)C1=O	-9	-7	-2	-14	-11	10
CC(=O)N1[C@H](CO)[C@H]2c3ccccc3N(S(=O)(=O)c3ccccc3F)C[C@H]21	1	-3	/	9	/	/
Nc1nc(Nc2ccccc2)nc2ccccc12	-68	/	-33	/	-44	-12
c1ccc(C(CN2CCOCC2)c2ccccc2)cc1	/	/	1	/	10	5
OC(c1cc(C(F)(F)F)nc2c(C(F)(F)F)cccc12)C1CCCCN1 (stereo unspecified)	22	59*	36	70*	21	-15
COc1ccc(CC(=O)Nc2cccc(-c3nnc(-c4ccccc4)o3)c2)cc1OC	/	/	42	103*	64	25
COc1cc(/C=C/C(=O)NC(=O)c2ccccc2O)ccc1O	-115	8	-88	-2	-49	10
C[C@@H]1CN([C@H](C)CO)C(=O)c2cc(NC(=O)Cc3ccccc3)ccc2O[C@@H]1CN(C)C(=O)Nc1ccc2c(c1)OCO2	0	2	/	10	/	/
COc1cc(/C=N/O)ccc1OCc1ccc(C(=O)O)cc1	94*	/	96*	/	90*	86*
Nc1ccc(-c2nc3ccccc3s2)cn1	-205	-85	-40	-78	-55	-13
COc1ccc(CNc2nc3c(c(=O)n(Cc4ccc(F)cc4)c(=O)n3C)n2C)cc1	71*	/	13	15	25	26
C[C@H]1CN([C@@H](C)CO)C(=O)Cc2cc(NS(=O)(=O)c3ccccc3)ccc2O[C@H]1CN(C)S(=O)(=O)c1ccc(F)cc1	32	5	/	8	/	/
SMILES	PAX8 inh HTS	EWS-Fli block	MITF TRPM1 inh	LGR2 antag	Shn3 inh set2	EBV LMP1 NFkB
COc1ccc(C#Cc2ccc([C@H]3[C@@H](CO)N4CCCCN(C(=O)Nc5ccccc5)C[C@@H]34)cc2)cc1	1	14	/	14	/	/
C[C@@H]1CN([C@H](C)CO)C(=O)c2cccc(NC(=O)C3CCOCC3)c2O[C@@H]1CN(C)S(=O)(=O)c1ccc(F)cc1	-3	-6	/	25	/	/
COc1ccc(CCNc2cc(N3CCN(C(=O)c4ccccc4F)CC3)ccc2[N+](=O)[O-])cc1OC	/	/	83*	/	88*	21
Cc1sc2ncnc(Sc3nnnn3-c3ccc(Cl)cc3)c2c1C	75*	/	73*	/	-23	5
COCC(=O)Nc1ccc2c(c1)OC[C@H](C)N(Cc1cccnc1)C[C@@H](C)[C@@H](OC)CN(C)C2=O	-3	6	/	3	/	/
O=C(c1cccc(F)c1)N1CCN(c2cccc(Cl)c2)CC1	26	/	17	/	14	45*
O=C(/C=C/Nc1ccccc1Br)c1ccccn1	/	/	76*	/	90*	74*
O=C(C[C@H]1CC[C@@H]2[C@H](COC[C@@H](O)CN2C(=O)Nc2ccccc2)O1)NCCCN1CCOCC1	-9	1	/	-8	/	/
O=C(C[C@@H]1CC[C@@H]2[C@H](COC[C@@H](O)CN2C(=O)Nc2ccc(F)cc2)O1)NCCc1ccncc1	-19	2	/	12	/	/
COc1ccc(NC(=O)C2CCCNC2)cc1OCC(C)C (stereo unspecified)	/	/	-7	/	74	-9
C[C@H](CO)N1C[C@H](C)[C@@H](CN(C)C(=O)Nc2ccccc2)Oc2c(NC(=O)Nc3ccc(F)cc3)cccc2C1=O	/	-2	/	-24	/	/
Cn1nnnc1Sc1ncnc2scc(-c3cccc(C(F)(F)F)c3)c12	101*	12	75*	88*	23	21
C[C@@H]1CN([C@@H](C)CO)C(=O)c2c(c3ccccc3n2C)-c2ccccc2CO[C@H]1CN(C)C(=O)Nc1ccc2c(c1)OCO2	97*	-12	/	-5	/	/
COc1ccc(OC)c2nc3c(C(=O)NCCN(C)C)cccc3nc12	/	45	73*	27	41	-2
C[C@H](CO)N1C[C@H](C)[C@@H](CN(C)S(=O)(=O)c2cn(C)cn2)Oc2ccc(NC(=O)CCCCCC(=O)Nc3ccccc3N)cc2CC1=O	/	-5	/	-6	/	/
COc1ccc(NC(=O)C2Cc3c(-c4cccc(NC(C)=O)c4)ccnc3O2)cc1 (stereo unspecified)	0	52*	/	-24	-13	/
COc1ccc(NC(=O)N[C@H]2C=C[C@H](CC(=O)NCc3ccccn3)O[C@@H]2CO)cc1	-11	0	/	21	/	/
FC(F)(F)c1nnc2c(Sc3ccccc3)nc3ccc(Cl)cc3n12	113*	/	82*	/	5	-70

Screening results deposited in PubChem by Broad Institute.
